From PubChem BioAssay
Compounds with a hit are over-represented: about 4% of the library has one in this group of screens.
ERAP1 HTS inh: inhibitors of human ERAP1 aminopeptidase; Q9NZ08; recombinant ERAP1, Leu-AMC fluorescence, 60 min; inhibition, % at 10.7 µM; 340,000 compounds, 0.15% hits;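 active = mean replicate inhibition of at least 30%, or all replicates individually reaching that 30% level; inactive = mean below 30% and not every replicate reaching it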;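 note: 0% = neutral control wells and 100% = L-leucinethiol positive control wells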
FGF22 binding: shifts melting point of recombinant human FGF22. Q9HCT0. recombinant FGF22 thermal shift, SYPRO orange fluorescence; percent of sucrose octasulfate shift, DMSO zero. activity (Tm shift, normalised), % at 9.99 µM. 340,000 compounds, 1.5% hits;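 active = mean Tm shift, scaled 0 neutral to 100 positive control, at about 1.3% or above, every replicate too, limit read from the data; inconclusive = no clear call, values can overlap the other calls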
DENV2 CPE rescue: inhibitors of DENV2 cytopathic effect; DENV2-infected cells, cytopathic effect rescue, plate reader; CPE inhibition, % at 9.99 µM; 350,000 compounds, 1.7% hits; in the data active = CPE inhibition above about 20%, passing the limit was not always enough; inconclusive = no clear call, values can overlap the other calls; tested in BHK-21 cells;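 note: 0% = median of neutral control wells and 100% = median of positive control wells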
RAD52 anneal inh: blocks human RAD52 DNA annealing; AID 651710; recombinant RAD52 DNA annealing, FRET fluorescence; P43351; 360,000 compounds, 0.46% hits; inhibition, % at 18.7 µM;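 active = every replicate showing at least 50% inhibition; inconclusive = mean inhibition at least 50% but not in every replicate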
Target sequence (P43351 whole entry, looked up): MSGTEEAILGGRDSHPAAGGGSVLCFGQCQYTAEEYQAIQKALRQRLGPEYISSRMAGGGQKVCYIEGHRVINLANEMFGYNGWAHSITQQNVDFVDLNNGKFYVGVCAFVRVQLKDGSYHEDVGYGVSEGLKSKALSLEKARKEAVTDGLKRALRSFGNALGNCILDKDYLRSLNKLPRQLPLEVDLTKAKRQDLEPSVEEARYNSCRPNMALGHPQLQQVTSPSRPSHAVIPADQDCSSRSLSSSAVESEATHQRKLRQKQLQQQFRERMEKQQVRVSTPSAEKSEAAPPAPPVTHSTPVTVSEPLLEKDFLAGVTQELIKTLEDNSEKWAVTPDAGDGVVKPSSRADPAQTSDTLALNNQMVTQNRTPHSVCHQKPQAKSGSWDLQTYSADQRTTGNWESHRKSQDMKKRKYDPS
AF4-AF9 inh: blocks AF4 peptide binding to human AF9; inhibition, % at 10 µM; AID 651704; AlphaScreen, biotin-AF4 peptide binding to FLAG-AF9; 350,000 compounds, 0.47% hits;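 active = every replicate reaching a set inhibition limit, whatever the replicate mean, cut at about 25% in these data; inconclusive = mean inhibition reaches that limit but some replicates miss it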;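 note: 0% = plate neutral control median and 100% = total signal loss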
Active calls of the source: *; ? = inconclusive; . = no result given.

SMILES | ERAP1 HTS inh | FGF22 binding | DENV2 CPE rescue | RAD52 anneal inh | AF4-AF9 inh
CC(C)NC(=O)Nc1ccc2c(c1)C(=O)N([C@H](C)CO)C[C@@H](C)[C@@H](CN(C)C(=O)Nc1ccc3c(c1)OCO3)O2 | 4.7 | 0.5 | 24.9* | 8.0 | -1.6
COc1ccccc1-c1cnc2c(c1)C(=O)N([C@@H](C)CO)C[C@H](C)[C@@H](CN(C)Cc1cccnc1)O2 | -0.9 | -0.2 | 11.4 | 11.0 | -2.6
COc1cccc(NC(=O)Nc2ccc3c(c2)C(=O)N(C)C[C@H](OC)[C@@H](C)CN[C@H](C)CO3)c1 | 0.8 | -0.1 | -3.6 | 67.5* | 15.3
C[C@H]1CN([C@@H](C)CO)C(=O)c2cccc(NS(=O)(=O)c3cn(C)cn3)c2O[C@H]1CN(C)Cc1ccc(-c2ccccc2)cc1 | 3.6 | -0.2 | 7.1 | -3.6 | 1.8
CO[C@H](CN(C)S(=O)(=O)c1ccc(Cl)cc1)[C@@H](C)CN(C(=O)Nc1ccccc1F)[C@H](C)CO | 0.1 | -0.3 | 3.2 | 12.7 | -1.5
C[C@H](CO)N1C[C@H](C)[C@@H](CN(C)Cc2ccccc2)Oc2ncc(C3=CCCC3)cc2C1=O | 0.6 | -0.1 | 10.6 | 12.4 | 4.2
COc1ccccc1P(=O)(c1ccccc1)c1ccccc1 | -1.8 | -0.1 | 0.9 | -2.6 | -11.9
CCC(=O)Nc1ccc2c(c1)C(=O)N(C)C[C@H](OC)[C@H](C)CN(CC1CCCCC1)[C@H](C)CO2 | -3.1 | 0.6 | -0.7 | 11.3 | -0.2
CC(C)CN(C[C@@H]1N[C@@H](CO)[C@@H]1c1ccccc1)C(=O)CN(C)C | -2.9 | 0.2 | 40.1* | 8.2 | -2.2
COc1cccc(CC(=O)OC(C)C(=O)Nc2ncc(Cl)cc2Cl)c1 (stereo not given) | 2.5 | -0.2 | 6.5 | -4.6 | -6.6
COCC#Cc1ccc([C@@H]2[C@H]3CN(Cc4ccccc4F)CCCCN3[C@H]2CO)cc1 | 0.3 | 0.1 | 46.8* | -5.7 | 3.0
CCOC(=O)c1ccc(NC(=O)C2CC3CCC2C3)cc1 (stereo not given) | -1.0 | 0.0 | 11.2 | -26.4 | 0.1
COc1cccc(-c2ccc([C@H]3[C@@H](CO)N4CCCCN(CC5CCOCC5)C[C@@H]34)cc2)c1 | -0.7 | -0.2 | 1.6 | 56.2* | 2.4
COC1OC2COC(c3ccccc3)OC2C(OC(=O)c2ccccc2)C1OC(=O)c1ccccc1 (stereo not given) | -2.3 | 0.0 | 0.9 | -1.3 | -2.1
Cc1cccc(N2CCN(C(=O)CCC(=O)N3Cc4ccccc4Oc4ncccc43)CC2)c1C | 3.1 | 0.1 | 1.2 | -20.3 | 47.0*
CCOC(=O)C1(C)/C(=N/Nc2ccccc2OC)C(=O)C(=O)N1c1ccccc1 (stereo not given) | -1.9 | 43.0* | -4.7 | -20.9 | 17.8
CCOc1ccc(CCN2C(=O)C(=O)N([C@@H](CC(C)C)CN3CCC[C@H]3CN3C(=O)C(=O)NC[C@@H]3Cc3ccc(O)cc3)C[C@@H]2Cc2ccccc2)cc1 | -1.1 | 43.3* | -10.7 | -3.8 | 0.0
C[C@H](CO)N1C[C@H](C)[C@@H](CN(C)Cc2ccc(C(F)(F)F)cc2)Oc2ccc(NC(=O)CCN3CCOCC3)cc2CC1=O | -2.8 | -0.7 | ? | 10.2 | 5.0
COc1ccc(Nc2ccc(Cl)nn2)cc1 | -6.5 | -0.1 | 8.4 | -8.2 | 43.1*
COc1ccccc1NC(=O)Nc1ccc2c(c1)C(=O)N(C)C[C@H](OC)[C@H](C)CN[C@@H](C)CO2 | 2.1 | 0.2 | -9.7 | 14.6 | -0.2
C[C@H]1CN([C@@H](C)CO)C(=O)c2cc(-c3ccc(C(=O)N(C)C)cc3)cnc2O[C@@H]1CN(C)C(=O)CN(C)C | -0.8 | 0.0 | -2.2 | -17.3 | -8.8
C[C@@H]1CN([C@@H](C)CO)C(=O)c2cc(/C=C/c3ccccc3)cnc2O[C@H]1CN(C)Cc1ccccc1F | 0.7 | -0.4 | 7.7 | 2.1 | 28.2*
COc1ccc(S(=O)(=O)N2CCCCC2c2cc(C(=O)Nc3ccccc3)no2)cc1 (stereo not given) | -3.5 | 0.0 | 32.9* | -7.9 | -5.1
COc1ccc(C(=O)NC(=S)N(C)C2CCCCC2)cc1Br | 2.2 | -0.3 | 59.3* | -1.8 | -1.3
COc1ccc(CN(C)C[C@@H]2OCCCC[C@H](C)Oc3ccc(NS(=O)(=O)c4ccc(OC)cc4)cc3C(=O)N([C@H](C)CO)C[C@H]2C)cc1 | . | -0.2 | -3.9 | . | .
C[C@@H]1CN([C@H](C)CO)C(=O)Cc2cc(NS(C)(=O)=O)ccc2O[C@H]1CN(C)Cc1ccc(Oc2ccccc2)cc1 | -4.0 | -0.1 | -11.2 | -7.1 | 4.6
CC1=NN(c2ccccc2)C(=O)/C1=C\C=C1/N(C)c2ccccc2C1(C)C | 3.0 | 0.3 | -2.9 | -12.5 | 35.9*
CS(=O)(=O)Nc1ccc2c(c1)[C@@H]1C[C@H](CC(=O)N3CCOCC3)O[C@@H](CO)[C@@H]1O2 | 1.9 | 0.2 | 2.9 | -4.6 | -13.4
CN(C)C(=O)C[C@@H]1C[C@@H]2c3cc(NC(=O)Nc4ccccc4)ccc3O[C@@H]2[C@@H](CO)O1 | . | 0.0 | -7.4 | . | .
